# Test results reported in the supplement of paper PMC12645437, “Orthogonal IMiD-Degron Pairs Induce Selective Protein Degradation in Cells” (ACS Chemical Biology, 2025).
# The full ranking holds about 8,300 sequences; the median of “log2 fold change of degron read counts, EGFP-low vs EGFP+ sorted cells (limma voom), compound-induced degradation” is about -1.1, and the highest 2% start at about 3.2. The sample as a whole holds a higher share of the highest values than the screen did.
# T1: CRBN, Q96SW2
# T1 chain: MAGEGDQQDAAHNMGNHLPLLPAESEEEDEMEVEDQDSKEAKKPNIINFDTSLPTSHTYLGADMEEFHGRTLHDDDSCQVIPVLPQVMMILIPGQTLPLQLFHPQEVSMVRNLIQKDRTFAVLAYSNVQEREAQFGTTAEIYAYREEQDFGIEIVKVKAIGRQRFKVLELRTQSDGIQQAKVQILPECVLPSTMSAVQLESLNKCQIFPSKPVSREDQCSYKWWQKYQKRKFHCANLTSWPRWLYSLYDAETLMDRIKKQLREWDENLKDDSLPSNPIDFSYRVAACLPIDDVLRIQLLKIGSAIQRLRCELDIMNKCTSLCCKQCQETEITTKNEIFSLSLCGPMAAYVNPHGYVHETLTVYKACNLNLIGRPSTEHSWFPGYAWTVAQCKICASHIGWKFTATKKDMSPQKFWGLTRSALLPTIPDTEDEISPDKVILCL
# Biological target: T1, CRBN, Q96SW2
# Experiment: log2 fold change of degron read counts, EGFP-low vs EGFP+ sorted cells (limma voom), compound-induced degradation; higher = more compound-induced degradation of the degron-EGFP fusion; degrons are variants of IKZF1/3 zinc finger 2; compound dose not given here
# Settings: Jurkat, 18 h
# [1] = compound: compound 19 (5-tert-butyl-thalidomide)
# [2] = compound: compound 22 (5-morpholino-thalidomide)
# [3] = compound: compound 33 (diphenyl IMiD analogue)
# 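Note: pooled lentiviral library of zinc finger degron-EGFP fusions in mCherry-positive Jurkat cells, FACS-sorted after compound exposure, with degron abundance counted by next-generation sequencing.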
Sequence,log2 fold change of degron read counts [1],log2 fold change of degron read counts [2],log2 fold change of degron read counts [3],log2 fold change of degron read counts (compound: thalidomide)
"FICPICGHQFTQKGNLLRHIKL [46F_47I_49P_50I_52G_53H_54Q_55F_67L_, Q9UKT9]",-2.44,-2.12,-1.5,-1.12
"FGCDVCGAMFTQKGNLLRHIKL [46F_47G_49D_50V_52G_53A_54M_55F_67L_, Q9UKT9]",0.868,-0.562,-0.229,-1.8
"FTCPICGREFTQKGNLLRHIKL [46F_47T_49P_50I_52G_53R_54E_55F_67L_, Q9UKT9]",-1.73,-0.622,-0.517,0.583
"FLCNQCGHMFTQKGNLLRHIKL [46F_47L_49N_50Q_52G_53H_54M_55F_67L_, Q9UKT9]",-2.55,-2.97,-3.4,-2.9
"FKCEQCGAQFTQKGNLLRHIKL [46F_47K_49E_50Q_52G_53A_54Q_55F_67L_, Q9UKT9]",-2.76,-3.28,-3.17,-2.41
"FSCPICGHEFTQKGNLLRHIKL [46F_47S_49P_50I_52G_53H_54E_55F_67L_, Q9UKT9]",-2.38,-3.52,-2.42,-2.6
"LICNQCGFPCTQKGNLLRHIKL [46L_47I_49N_50Q_52G_53F_54P_55C_67L_, Q9UKT9]",-2.14,-2.53,-2.15,-1.65
"FMCNICGAWFTQKGNLLRHIKL [46F_47M_49N_50I_52G_53A_54W_55F_67L_, Q9UKT9]",-1.88,-2.01,-0.0323,-1.08
"FCCEICGAEFTQKGNLLRHIKL [46F_47C_49E_50I_52G_53A_54E_55F_67L_, Q9UKT9]",1.77,1.26,0.921,1.54
"FYCEICGAEFTQKGNLLRHIKL [46F_47Y_49E_50I_52G_53A_54E_55F_67L_, Q9UKT9]",3.55,3.26,2.06,0.377
"FACEICGAEFTQKGNLLRHIKL [46F_47A_49E_50I_52G_53A_54E_55F_67L_, Q9UKT9]",2.52,1.11,-1.05,-0.214
"FNCEICGAEFTQKGNLLRHIKL [46F_47N_49E_50I_52G_53A_54E_55F_67L_, Q9UKT9]",1.62,-0.794,-0.586,-0.166
"FRCEICGAEFTQKGNLLRHIKL [46F_47R_49E_50I_52G_53A_54E_55F_67L_, Q9UKT9]",-0.6,-0.629,1.71,1.31
"FQCEICGAEFTQKGNLLRHIKL [46F_47Q_49E_50I_52G_53A_54E_55F_67L_, Q9UKT9]",1.15,1.54,1.73,3.53
"FTCDVCGATFTQKGNLLRHIKL [46F_47T_49D_50V_52G_53A_54T_55F_67L_, Q9UKT9]",-1.33,0.301,0.357,0.358
"FHCPICGRLFTQKGNLLRHIKL [46F_47H_49P_50I_52G_53R_54L_55F_67L_, Q9UKT9]",-0.285,-0.232,0.531,-0.155
"FLCEICGAAFTQKGNLLRHIKL [46F_47L_49E_50I_52G_53A_54A_55F_67L_, Q9UKT9]",2.02,0.295,1.47,1.59
"FHCEICGAAFTQKGNLLRHIKL [46F_47H_49E_50I_52G_53A_54A_55F_67L_, Q9UKT9]",3.24,3,1.87,0.773
"FGCEICGAAFTQKGNLLRHIKL [46F_47G_49E_50I_52G_53A_54A_55F_67L_, Q9UKT9]",3.04,2.59,2.15,1.39
"FWCEICGAAFTQKGNLLRHIKL [46F_47W_49E_50I_52G_53A_54A_55F_67L_, Q9UKT9]",3.77,3.83,2.67,1.57
"FRCEICGAAFTQKGNLLRHIKL [46F_47R_49E_50I_52G_53A_54A_55F_67L_, Q9UKT9]",2.72,2.37,2.62,2.49
"FMCEICGAAFTQKGNLLRHIKL [46F_47M_49E_50I_52G_53A_54A_55F_67L_, Q9UKT9]",2.64,2.45,3.19,2.46
"FECEICGAAFTQKGNLLRHIKL [46F_47E_49E_50I_52G_53A_54A_55F_67L_, Q9UKT9]",2.86,-0.833,2.05,2.53
"FACEICGAAFTQKGNLLRHIKL [46F_47A_49E_50I_52G_53A_54A_55F_67L_, Q9UKT9]",3.9,3.03,1.11,1.38
"FDCEICGAAFTQKGNLLRHIKL [46F_47D_49E_50I_52G_53A_54A_55F_67L_, Q9UKT9]",2.61,0.418,0.792,1.38
"FFCEICGAAFTQKGNLLRHIKL [46F_47F_49E_50I_52G_53A_54A_55F_67L_, Q9UKT9]",3.55,3.64,2.55,1.87
"FACPICGALFTQKGNLLRHIKL [46F_47A_49P_50I_52G_53A_54L_55F_67L_, Q9UKT9]",1.68,-0.526,0.427,-0.353
"FRCNICGAVFTQKGNLLRHIKL [46F_47R_49N_50I_52G_53A_54V_55F_67L_, Q9UKT9]",-1.72,-0.828,0.967,0.628
